Bioassay records as filed in PubChem.
Granule exo inh – blocks lytic granule exocytosis | 360,000 tested, 0.66% active | inhibition, % at 10 µM | TALL-104 LAMP-1 surface exposure, flow cytometry; cells stimulated with thapsigargin and PMA | AID 651702;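 active = inhibition above about 55%, limit read from the data; inconclusive = no clear call, values can overlap the other calls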
ABCB6 inh 2 – blocks the human ABCB6 transporter. Q9NP58. K562-ABCB6 porphyrin accumulation, flow cytometry, 1 h; hits give low values. fluorescence ratio to DMSO, % at 10 µM. 360,000 tested, 0.19% active. AID 602162;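 active = fluorescence ratio to DMSO below 75%, the collection mean minus 3 SD; inconclusive = too few cells collected in the well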;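 also: signal is porphyrin accumulated inside mitochondria; 100% equals median channel fluorescence of DMSO control wells; lower ratio means ABCB6 inhibition with less porphyrin fluorescence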
Target sequence (Q9NP58 whole entry, looked up): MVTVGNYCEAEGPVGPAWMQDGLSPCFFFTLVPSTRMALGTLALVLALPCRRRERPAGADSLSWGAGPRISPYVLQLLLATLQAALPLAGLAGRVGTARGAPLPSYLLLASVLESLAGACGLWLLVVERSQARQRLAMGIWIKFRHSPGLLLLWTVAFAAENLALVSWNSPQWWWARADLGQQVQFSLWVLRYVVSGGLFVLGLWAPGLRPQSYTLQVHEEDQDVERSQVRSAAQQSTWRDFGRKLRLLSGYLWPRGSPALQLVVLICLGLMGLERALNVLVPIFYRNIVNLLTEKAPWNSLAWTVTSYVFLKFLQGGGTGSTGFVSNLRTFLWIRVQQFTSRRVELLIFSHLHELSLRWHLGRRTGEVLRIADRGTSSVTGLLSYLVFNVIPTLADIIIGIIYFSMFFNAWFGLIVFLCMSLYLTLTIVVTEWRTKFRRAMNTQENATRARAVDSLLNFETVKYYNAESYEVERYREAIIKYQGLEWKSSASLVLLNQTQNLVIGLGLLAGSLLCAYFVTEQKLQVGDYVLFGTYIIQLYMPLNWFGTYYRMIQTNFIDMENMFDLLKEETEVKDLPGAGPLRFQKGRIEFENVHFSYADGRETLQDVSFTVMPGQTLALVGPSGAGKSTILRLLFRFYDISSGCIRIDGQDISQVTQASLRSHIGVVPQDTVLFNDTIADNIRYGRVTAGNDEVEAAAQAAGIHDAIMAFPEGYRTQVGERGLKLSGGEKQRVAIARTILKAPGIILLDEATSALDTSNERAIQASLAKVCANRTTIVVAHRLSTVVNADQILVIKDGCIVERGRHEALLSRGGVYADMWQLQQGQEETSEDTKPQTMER
Myeloid diff MLP – myeloid differentiation induction; ER-HoxA9 myeloid progenitors, lysozyme-GFP differentiation, flow cytometry; calls only at 10 µM; 360,000 tested, 1% active;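 active = normalized GFP-positive differentiation at or above the plate's own cutoff, the solvent-only control mean plus 3 SD; inconclusive = no clear call, values can overlap the other calls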;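 also: cells exposed to compound for four days before flow analysis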
Myeloid diff – compounds promoting myeloid differentiation; ER-HoxA9 myeloid progenitors, GFP/Mac1 double-positive flow; shares compounds with Myeloid diff MLP; calls only; AID 651706; 2,300 tested, 2% active;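 active = share of green or green-and-red cells above 9 and 9% in run 1 or 4 and 3% in run 2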
GFP autofluor – flagged as fluorescent in myeloid differentiation counter-screen; shares compounds with Myeloid diff MLP; ER-HoxA9 myeloid progenitors, no estrogen, GFP autofluorescence flow cytometry; vehicle wells 0%, positive control 100%; fluorescence response, % (concentration not given with the values); 2,300 tested, 7.4% active;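 active = over 5% cells positive for green fluorescent reporter, or over 2% positive for both it and APC stain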;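 also: range taken on the double positive population between DMSO and positive control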
* = called active by the depositor; ! = not confirmed by another sample. The list is not random: actives were taken first. Their share in the collection is about 1.8%.

For COc1ccc(CCN2C(=O)CC(N3CCN(S(=O)(=O)c4ccccc4)CC3)C2=O)cc1OC (stereo unspecified) the results were Granule exo inh -1, ABCB6 inh 2 98 and Myeloid diff MLP inactive.
CC(=O)N1CCc2cc(S(=O)(=O)NCCC(=O)Nc3cc(C)cc(C)c3)ccc21 was read as Granule exo inh -2, ABCB6 inh 2 95 and Myeloid diff MLP inactive.
COc1cccc2sc(=NC(=O)CS(=O)(=O)c3ccc(Cl)cc3)n(C)c12 was read as Granule exo inh 25, ABCB6 inh 2 85, Myeloid diff MLP active, Myeloid diff inactive and GFP autofluor 0.
For CCN(CC)C(=O)C1=C(C)N(CCCN2CCCC2=O)C(=O)C(CC(=O)NCc2ccco2)C1 (stereo unspecified) the results were Granule exo inh -2, ABCB6 inh 2 103, Myeloid diff MLP inactive, Myeloid diff inactive and GFP autofluor 0.
For COc1ccc(NC(=O)N2CCN(CCC#N)CC2)cc1 the results were Granule exo inh 0, ABCB6 inh 2 97, Myeloid diff MLP inactive, Myeloid diff inactive and GFP autofluor 0.
Screening O=C(NCCCNCc1ccccc1)c1ccccn1 returned Granule exo inh 8, ABCB6 inh 2 106, Myeloid diff MLP active!, Myeloid diff inactive and GFP autofluor 0.
O=[N+]([O-])c1cc([N+](=O)[O-])c(Oc2cccc(Cl)c2Cl)cc1NN1CCCCC1 was read as Granule exo inh -5, ABCB6 inh 2 97 and Myeloid diff MLP inactive.
C=C(C)C1CC=C(C)/C(=N/NC(=O)C2CC2c2ccccc2)C1 (stereo unspecified) was read as Granule exo inh 2, ABCB6 inh 2 94 and Myeloid diff MLP inactive.
For Cc1ccc(CCN2CC(C(=O)NC3CCC(C)CC3)CC2=O)cc1 (stereo unspecified) the results were Granule exo inh 8, ABCB6 inh 2 101 and Myeloid diff MLP inactive.
Screening COc1ccc(S(=O)(=O)N[C@@H](Cc2ccc(Cl)cc2)C(=O)N2CC[C@@]3(O)CCCC[C@H]3C2)cc1 returned Granule exo inh 5, ABCB6 inh 2 96, Myeloid diff MLP inactive, Myeloid diff inactive and GFP autofluor 0.
For COc1cc(CNc2ccc(N3CCCCC3)cc2)ccc1OCC(=O)NC(C)(C)C the results were Granule exo inh 1, ABCB6 inh 2 96 and Myeloid diff MLP inactive.
For COc1ccc(CCNc2c(C)c(C)nc3ncnn23)cc1 the results were Granule exo inh 1, ABCB6 inh 2 98, Myeloid diff MLP inactive, Myeloid diff inactive and GFP autofluor 0.
`CCc1nc2ccc(C(=O)Nc3cc(-c4ccccc4)ccc3OC)cn2c1N(C)Cc1ccc(OC)cc1` gave Granule exo inh 6, ABCB6 inh 2 93 and Myeloid diff MLP inactive.
C[C@@H]1CN([C@@H](C)CO)C(=O)c2cc(Br)cnc2O[C@H]1CN(C)C(=O)C1CC1 was read as Granule exo inh -2, ABCB6 inh 2 97 and Myeloid diff MLP inactive.
`CC(C)(C)c1nc2c(s1)CCc1onc(-c3ccc(Cl)cc3)c1-2` gave Granule exo inh -5, ABCB6 inh 2 97 and Myeloid diff MLP inactive.
Screening COc1cccc(C(O)c2nc(/C=C/c3ccc(C(F)(F)F)cc3)cs2)c1 (stereo unspecified) returned Granule exo inh -7, ABCB6 inh 2 96 and Myeloid diff MLP inactive.
`O=C(NCc1ccccc1)c1cc(C2CCCCN2C(=O)c2ccc3c(c2)CCO3)on1` (stereo unspecified) gave Granule exo inh 0, ABCB6 inh 2 99 and Myeloid diff MLP inactive.
For CCOC(=O)COn1c(=O)c(C)[n+]([O-])c2ccccc21 the results were Granule exo inh 0, ABCB6 inh 2 108 and Myeloid diff MLP inactive.
CCOc1ccc(N2C(=O)CNC2=S)cc1 was read as Granule exo inh -1, ABCB6 inh 2 97 and Myeloid diff MLP inactive.
Screening COc1ccc(-n2nc3c(c2NC(=O)COc2ccccc2OC)CS(=O)(=O)C3)cc1 returned Granule exo inh 1, ABCB6 inh 2 98 and Myeloid diff MLP inactive.
Screening O=C(CCN1C(=O)C2C3C=CC(C4CC34)C2C1=O)Nc1ccc(Cl)cc1O (stereo unspecified) returned Granule exo inh 0, ABCB6 inh 2 100, Myeloid diff MLP active, Myeloid diff inactive and GFP autofluor 0.
Cc1ccnc(S(=O)(=O)Cc2ccc([N+](=O)[O-])cc2)n1 was read as Granule exo inh 4, ABCB6 inh 2 101, Myeloid diff MLP inactive, Myeloid diff inactive and GFP autofluor 0.
c1ccc(Cn2c(CSc3nnnn3-c3ccccc3)nc3ccccc32)cc1 was read as Granule exo inh 1, ABCB6 inh 2 100, Myeloid diff MLP inactive, Myeloid diff inactive and GFP autofluor 0.
`CC1CCN(c2ccc(-c3cccs3)nn2)CC1` gave Granule exo inh 14, ABCB6 inh 2 92 and Myeloid diff MLP inactive.
Screening COc1ccc(Nc2nc(-c3ccncc3)nc3ccccc23)cc1 returned Granule exo inh 18, ABCB6 inh 2 94 and Myeloid diff MLP inactive.
For Nc1ccc(S(=O)(=O)Nc2nccc(/C=C/c3cccc(Br)c3)n2)cc1 the results were Granule exo inh -5, ABCB6 inh 2 96, Myeloid diff MLP active, Myeloid diff inactive and GFP autofluor 0.
`Cc1cccc(-n2ncc3c(NCc4ccco4)ncnc32)c1` gave Granule exo inh -3, ABCB6 inh 2 96, Myeloid diff MLP active, Myeloid diff inactive and GFP autofluor 0.
For COc1ccc(Cn2nnnc2C(c2cccnc2)N2CCN(c3ccc(O)cc3)CC2)cc1 (stereo unspecified) the results were Granule exo inh -2, ABCB6 inh 2 98, Myeloid diff MLP inactive, Myeloid diff inactive and GFP autofluor 5.
COC(C[C@H](O)C[C@H](O)[C@H](C)OCc1ccccc1)OC was read as Granule exo inh -3, ABCB6 inh 2 99 and Myeloid diff MLP inactive.
Screening Cc1ccc(Cn2c(=O)n(-c3ccccc3)c(=O)c3ccc(C(=O)NCc4ccco4)cc32)cc1 returned Granule exo inh 1, ABCB6 inh 2 96, Myeloid diff MLP inactive, Myeloid diff inactive and GFP autofluor 2.
For C=CCn1c(SCC(=O)Nc2sccc2C(N)=O)nc2sc(C)c(C)c2c1=O the results were Granule exo inh 3, ABCB6 inh 2 76 and Myeloid diff MLP inactive.
COC(=O)c1ccccc1NC(=O)c1nc2nc(C)cc(C)n2n1 was read as Granule exo inh 0, ABCB6 inh 2 95, Myeloid diff MLP inactive, Myeloid diff inactive and GFP autofluor 0.
For COCCCNCCCCOc1ccccc1-c1ccccc1 the results were Granule exo inh -1, ABCB6 inh 2 99, Myeloid diff MLP inactive, Myeloid diff inactive and GFP autofluor 0.
Cc1nn(C(C)C(=O)NCCCN2CCCCCC2)c(=O)c2c1sc1ccccc12 (stereo unspecified) was read as Granule exo inh -3, ABCB6 inh 2 103 and Myeloid diff MLP inactive.
`C[C@@H]1CCCCO[C@@H](CN(C)S(C)(=O)=O)[C@@H](C)CN([C@H](C)CO)C(=O)c2cc(N(C)C)ccc2O1` gave Granule exo inh -3, ABCB6 inh 2 101 and Myeloid diff MLP inactive.
Screening COc1cc(N=Nc2ccc(C)cc2S(N)(=O)=O)c(C)cc1N returned Granule exo inh 49, ABCB6 inh 2 98 and Myeloid diff MLP inactive.
For OC[C@@H]1CN(Cc2ccco2)C[C@H](n2cnc3c(NC4CC4)ncnc32)O1 the results were Granule exo inh -4, ABCB6 inh 2 99 and Myeloid diff MLP inactive.
`C(=N\N(c1ccccc1)c1ccccc1)/c1ccc(N2CCOCC2)s1` gave Granule exo inh -1, ABCB6 inh 2 95, Myeloid diff MLP active, Myeloid diff inactive and GFP autofluor 0.
